Records with an inconclusive call do not appear. A number with no mark means an inactive call. Active and inactive are the calls of the source. The call rests on the fitted dose curve; in most records, active means well fitted cell-killing curve with a large enough effect; inconclusive means small, poorly fitted or top-dose-only effect, or effect the other way; inactive means no such curve, though single readings can be large or run the other way.

The experiment concerns SW626. Put plainly: Confirmatory qHTS for gynecologic anti-cancer compounds from libraries of approved drugs and bioactive compounds. Further: nearly all actives have a fitted effect of over 55% in size. The note with it: gynecologic cancer cell panel viability, ATPlite luminescence, 48 h; series mostly up to 57.6 µM. The method in brief:
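Cells (1,000/well) plated 16 h, then exposed 48 h at 37 °C to 11 concentrations (1:3) from 57.5 uM to 0.977 nM. Viability by ATPlite luminescence after 15 min; IC50 derived, with HEK 293T used for selectivity index.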
On the % scale 0 is the no-effect control and ±100 the full control effect; potency means the concentration at half of the fitted maximal effect.

Turning to `O=C(Nc1cn[nH]c1-c1nc2ccc(CN3CCOCC3)cc2[nH]1)NC1CC1`, the Potency result was “inactive”. The same measure, in the same setting: as for `CN(Cc1cnc2nc(N)nc(N)c2n1)c1ccc(C(=O)N[C@@H](CCC(=O)O)C(=O)O)cc1`, the entry is “inactive”; as for `Cc1[nH]c2ccccc2c1CCNCc1ccc(/C=C/C(=O)NO)cc1`, 0.0968 µM (active); as for `CCCCN(CCCC)C(=O)CN1C[C@H](c2ccc3c(c2)OCO3)[C@@H](C(=O)O)[C@@H]1c1ccc(OC)cc1`, “inactive”. The same measure, in the same setting: as for `COc1cc(N2CCC(N(C)C)CC2)ccc1Nc1ncc(Cl)c(Nc2ccccc2P(C)(C)=O)n1`, the figure is 3.85 µM (active). `Cc1cnc(CNC(=O)c2c(=O)c3ccc(N4CCCN(C)CC4)nc3n3c2sc2ccccc23)cn1`: the activity change, negative = viability loss is -6.28% [at 10.7 µM].

As to `COc1cc(C(=O)N2CCC(N3CCN(C)CC3)CC2)ccc1Nc1ncc2c(n1)N(C)c1ccccc1C(=O)N2C`, the Potency was 7.69 µM (active). Consider `S=c1nc[nH]c2nc[nH]c12`, for which the Potency is 6.85 µM (active).

`CC(C)n1c(/C=C/[C@@H](O)C[C@@H](O)CC(=O)O)c(-c2ccc(F)cc2)c2ccccc21`: the Potency was 1.37 µM (active). On to `C[C@@H](Oc1cc(-c2cnn(C3CCNCC3)c2)cnc1N)c1c(Cl)ccc(F)c1Cl`, for which the Potency is 21.7 µM (active).

With `CC1(C)[C@@H](O)CC[C@]2(C)[C@H]3C(=O)C=C4[C@@H]5C[C@@](C)(C(=O)O)CC[C@]5(C)CC[C@@]4(C)[C@]3(C)CC[C@@H]12`, the Potency entry is “inactive”. Regarding `Cc1ccc(C(=O)Nc2ccc(Oc3cc4cnn(C)c4cc3-c3cn[nH]c3)c(F)c2)c(=O)n1-c1ccc(F)cc1`, the Potency is 4.32 µM (active). As to `O=C1N(c2ccccc2)c2ccccc2C1(Cc1ccncc1)Cc1ccncc1`, the Potency entry is “inactive”.

In the case of `COC(=O)c1ccc2c(C(=Nc3ccc(N(C)C(=O)CN4CCN(C)CC4)cc3)c3ccccc3)c(O)[nH]c2c1`, the Potency is 24.3 µM (active). As to `CC[C@@]1(O)C(=O)OCc2c1cc1n(c2=O)Cc2cc3cc(O)ccc3nc2-1`, the Potency is 0.217 µM (active).

As for `CCCCN(CCCC)CC(O)c1cc(Cl)cc2c1-c1ccc(Cl)cc1/C2=C/c1ccc(Cl)cc1` (stereo unspecified), the Potency entry was “inactive”.

In the case of `C[C@]12CCC(=O)C=C1CC[C@@H]1[C@@H]2[C@@H](O)C[C@@]2(C)[C@H]1CC[C@]2(O)C(=O)CO`, the Potency result is “inactive”.

For the compound `NC(=O)c1ccc2nc(-c3ccc(Oc4ccc(Cl)cc4)cc3)[nH]c2c1`, the Potency entry was “inactive”. On to `O=C(c1ccc(/C=C/c2n[nH]c3ccccc23)cc1)N1CCNCC1`, for which the Potency is 15.3 µM (active). For the compound `CN(c1nccc(=O)[nH]1)C1CCN(c2nc3ccccc3n2Cc2ccc(F)cc2)CC1`, the Potency result was “inactive”. Same read-out and setting: as for `COc1cc(Nc2c(C#N)cnc3cc(OCCCN4CCN(C)CC4)c(OC)cc23)c(Cl)cc1Cl`, the figure is 19.3 µM (active); as for `Fc1cc(-c2cccc3ncc(-c4cnn(C5CCNCC5)c4)nc23)cc(F)c1CN1CCOCC1`, 27.3 µM (active).

On to `CNC1CCC(N(Cc2cccc(-c3ccncc3)c2)C(=O)c2sc3ccccc3c2Cl)CC1` (stereo unspecified), for which the Potency was 30.6 µM (active). On the same count and under the same terms, as for `COC(C(=O)N1Cc2[nH]nc(NC(=O)c3ccc(N4CCN(C)CC4)cc3)c2C1)c1ccccc1` (stereo unspecified), the entry is “inactive”.

Consider `CC(C)Oc1ccc(C(=O)NC(CNC(=O)CN(C)C)Cc2ccc(-c3cn4cccc(C(C)O)c4n3)cc2)cc1Cl` (stereo unspecified), for which the Potency entry is “inactive”. With `Cc1nc2ccc(CN(C)c3ccc(C(=O)NC(CCC(=O)O)C(=O)O)s3)cc2c(=O)[nH]1` (stereo unspecified), the Potency entry was “inactive”.

Turning to `Cc1cc(CN2CCN(c3c(Br)cnc4nc(-c5ccc(N6CCN(C)CC6)cc5)[nH]c34)CC2)no1`, the Potency was 24.3 µM (active).

In the case of `CC(C)Oc1ccc2c(=O)c(-c3ccccc3)coc2c1`, the Potency is 21.7 µM (active). With `FC(F)(F)c1ccc(/C=C/c2nc(COc3ccc(CCCCn4ccnn4)cc3)co2)cc1`, the Potency entry was “inactive”. On the same count and under the same terms, the same measure for `CCCCc1nc2cc(/C=C/C(=O)NO)ccc2n1CCN(CC)CC`: 0.769 µM (active); for `O=c1[nH]c(=O)n([C@H]2C[C@H](O)[C@@H](CO)O2)cc1C(F)(F)F`: “inactive”.

The values are drawn from PubChem BioAssay AID1345085 (National Center for Advancing Translational Sciences (NCATS), 2018).
